Many of the other results were omitted from the sample, so hits are more common in it than they were.
mHTT-CaM PPI inh = mHTT-calmodulin interaction abrogation; inhibition, % at 15 µM; 3.6% of 190,000 active; P42858; AlphaScreen His-mHTT/GST-CaM binding, luminescence; AID 1671202;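 further: 0% = both proteins with DMSO and 100% = one protein alone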
Pf apPOL inh = Pf-apPOL DNA polymerase inhibition; Recombinant Pf-apPOL, molecular beacon fluorescence, 1.5 h; inhibition, % at 10 µM; 0.25% of 210,000 active
* marks the source's active call; other numbers are inactive results; nt = no result shown; ! = not confirmed by another sample. No stated cut-off is given here; in the data, active means inhibition above about 50%; inactive means the rest.

SMILES	mHTT-CaM PPI inh	Pf apPOL inh
CC(=O)Nc1ccc(SCCN2CCN(CCc3ccccc3)CCC2=O)cc1	16.1	-5.4
Cc1sc2cc(C(=O)N3CCOCC3)[nH]c2c1CN1CCCC1	23.6	-2.9
COc1ccc(N2CC(C(=O)NC3CCCc4ccccc43)CC2=O)cc1 (stereo unspecified)	8.5	1.9
O=C(OCc1cn([C@H]2CN(Cc3cccs3)[C@@H](c3ccc(Cl)cc3)C[C@@H]2O)nn1)c1ccccc1	100.2*	-6.2
O=C1/C(=C/c2ccc(-c3ccc([N+](=O)[O-])cc3)o2)C=C(c2ccccc2)N1c1cccnc1	65.0*	-1.9
O=C(NCCN1CCCCC1)C1CCN(c2cnn(Cc3ccccc3)c(=O)c2)CC1	8.0	-4.1
Cc1ccc(C(=O)Nc2cccnc2)c(Cl)c1	-4.0	-7.3
Cc1ccc(S(=O)(=O)Nc2ccc(Cn3cncn3)cc2)cc1F	-5.1	0.0
O=C(CSc1nc2[nH]ncc2c(=O)n1-c1ccc(Cl)cc1Cl)NCc1cccs1	10.0	-5.4
COc1cccc(C2C3=C(Nc4ncnn42)c2ccccc2OC3c2ccccc2F)c1 (stereo unspecified)	5.0	6.6
COc1ccc(N2CC(c3nnc(NC(=O)c4cccc(Cl)c4)o3)CC2=O)cc1 (stereo unspecified)	56.4*	-1.7
COc1ccccc1CNc1ccccc1	2.7	-10.0
CC(C)(C)c1ccc(OCNC(=O)c2ncn[nH]2)cc1	73.0*	-1.5
Cc1ccc(C)c(-c2csc(Nc3ccc(F)cc3)n2)c1	48.2	1.1
CCC(=O)N1CCc2cc(Br)cc(S(=O)(=O)NCc3ccc(OC)cc3)c21	1.0	-4.1
Cc1ccc(-c2csc(Nc3ccc(F)cc3)n2)cc1	34.8	-1.8
Cc1ccc(N(C)S(=O)(=O)c2ccc3[nH]cc(C(=O)N4CCC(C)CC4)c(=O)c3c2)cc1C	32.0	-20.9
CCc1c(C)c(C#N)c2nc3ccccc3n2c1NCCCN1CCOCC1	-2.0	83.3*
CCC(=O)NC1CCc2[nH]c3ccc(C)cc3c2C1 (stereo unspecified)	26.4	-3.5
CCOC(=O)CCc1c(C)n[nH]c1C	-0.6	-1.2
CCOc1ccccc1Nc1nc(-c2ccccn2)cs1	37.0	-3.1
Cc1cc(C)c2ccc(NN)nc2c1O	84.9*	-5.6
Cc1ccc(NC(=O)NCC(C)(O)c2ccccc2)cc1C (stereo unspecified)	-10.4	-8.0
O=C(Cc1nc(-c2ccccn2)n[nH]1)Nc1ccc(Cl)cc1	67.5*	-9.5
O=C1OCc2c1[nH]c(=O)[nH]c2=O	-4.1	nt
SMILES	mHTT-CaM PPI inh	Pf apPOL inh
CC(=O)Nc1ccc2nc(N3CCC(C(=O)N4CCCC4)CC3)cc(C)c2c1	0.6	3.0
O=C(NCc1cccnc1)C1CCN(c2cnn(Cc3ccccc3)c(=O)c2)CC1	-6.0	-2.3
Cc1nn(CCCC(=O)Nc2cc(Oc3ccccc3)cc([N+](=O)[O-])c2)c(C)c1[N+](=O)[O-]	96.0*	-2.1
CCN(CC)C(=O)CC[C@H]1CC[C@]2(CCCN(Cc3cccs3)C2)O1	-3.6	-4.6
O=C(Nc1ccccc1)c1cccc(I)c1	-9.9	2.0
CC1CCC2(CC1)N=C(c1ccccc1)C(=O)N2CC(=O)Nc1ccc(F)cc1 (stereo unspecified)	57.7*	-4.5
COc1cccc(Nc2ccccc2C)c1	14.7	-2.8
O=S(=O)(Nc1ccc(-c2csnn2)cc1)c1cc(C(F)(F)F)cc(C(F)(F)F)c1	nt	-12.8
COc1ccc(/C=C2\C=C(c3ccccc3)N(c3cccnc3)C2=O)cc1Br	53.0*	-3.1
CCN1C(=O)c2cccnc2Sc2cc(NC(=O)C(C)C)ccc21	-3.1	0.2
O=C(NC(Nc1cccc([N+](=O)[O-])c1)C(Cl)(Cl)Cl)c1cccnc1 (stereo unspecified)	7.0	0.0
CCC(Sc1nnnn1-c1ccccc1)C(=O)Nc1nc2ccccc2s1 (stereo unspecified)	51.5*	-6.3
CNC(=O)CC1CCN(c2ccnc(NC)n2)CC1	-1.7	93.1*
COc1ccc(C(=O)Oc2ccc3c(=O)c(-c4ccccc4OC)c(C)oc3c2)cc1	-5.5	2.6
Cc1ccc(NC(=O)N2CCC3(CC2)Nc2cc(F)ccc2-n2cccc23)cc1Cl	77.4*	4.9
O=C(CSc1ncn[nH]1)Nc1ccccc1[N+](=O)[O-]	0.4	1.9
Cc1sc2c(c1C)c(=O)n(CCc1ccccc1)c(=O)n2Cc1cc(=O)n2ccccc2n1	-2.0	-6.2
O=C(Cn1cnc(-c2ccccc2)cc1=O)N1CCN(c2ccc(F)c(Cl)c2)CC1	-5.3	0.8
COc1ccc(-c2cnc(SCC#N)n2Cc2ccccc2)cc1	25.9	-0.5
O=C(NCCCn1ccnc1)Nc1cccc(Cl)c1	88.7*	0.5
COCCNc1nc(SCC(=O)c2ccc(O)c(O)c2)nc2ccccc12	12.0	-2.4
O=C(c1ccc(OCC2CCCN(C(=O)C3CCCC3)C2)cc1)N1CCCCC1 (stereo unspecified)	4.4	96.0*
Nc1ccc(-c2nc3ccc(C(=O)c4ccc5nc(-c6ccc(N)cc6)[nH]c5c4)cc3[nH]2)cc1	11.0	-6.9
O=c1c(-c2ccccc2)coc2c3c(ccc12)OCN(C1CCS(=O)(=O)C1)C3 (stereo unspecified)	-1.1	-4.8
Cc1nc2cc(NC(=O)Cc3csc(NC(=O)C4CCCC4)n3)ccc2s1	-18.3	-9.8
SMILES	mHTT-CaM PPI inh	Pf apPOL inh
CN1CCN(C(CNC(=O)NCc2ccccc2)c2ccc3c(c2)CCCN3C)CC1 (stereo unspecified)	37.2	-12.3
O=C(Nc1nnc(-c2ccc(F)cc2)o1)c1ccc(S(=O)(=O)N2CCc3ccccc3C2)cc1	4.0	-67.3
Cc1cc(-c2nnc(NC(=O)C(C)(C)Oc3ccc(Cl)cc3)o2)c(C)o1	98.4*	-135.5
O=C(c1c[nH]c2ccccc12)N1CCC2(CC1)NC(=O)N(Cc1ccccc1Cl)C2=O	98.2*	-7.1
COc1ccccc1CN=Cc1[nH]c2ccc(Br)c(Cl)c2c1O	71.0*	-9.3
Cc1ccc(NC(=O)N2CCOc3ccccc32)cc1F	-8.0	-6.6
O=C1c2ccccc2C(=O)c2c1oc1c3c(ccc21)OCN(Cc1cccnc1)C3	94.0*!	11.7
COCC(C)NC(=O)c1c(-c2c(Cl)cccc2Cl)noc1C (stereo unspecified)	1.0	0.5
O=C(Cc1ccc(F)cc1)Nc1nnc(-c2ccco2)o1	-9.3	-3.4
Cc1cc(C)c2c(c1)[nH]c1nnc(SCC(=O)N3CCN(c4ccccc4)CC3)nc12	74.0*	1.3
O=C1CCN(CCc2ccccc2)CCN1[C@H](CSc1ccc(Br)cc1)Cc1ccccc1	74.6*!	-3.2
Cc1ccc2c(c1)N(C(=O)Nc1cccc(Cl)c1)CC(C)O2 (stereo unspecified)	-1.0	-13.3
C=CCn1c(=N)c(C(=O)NCc2ccccc2)cc2c(=O)n3cc(C)ccc3nc21	-4.0	-14.0
Cc1ccc(C(=O)N2CCC(CCNS(=O)(=O)c3ccccc3)CC2)cc1	36.6	-3.2
O=C(c1ccc(F)cc1)N1CCC(CCNS(=O)(=O)c2ccc(Cl)cc2)CC1	55.1*	-0.3

Bioassay records: PubChem BioAssay, University of Kansas High Throughput Screening Laboratory
